Shown are actives, neighbours in structure and some others; about 2.2% of the full set was active somewhere.
CHT allo act = allosterically activates the human high affinity choline transporter | Q9GZV3 | CHT-expressing cells, membrane potential dye, choline EC20; active compounds read high; LV-AA mutant CHT in HEK293 cells | B-score at 10 µM | hit rate 0.49% among 310,000 | AID 488977;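 active = initial fluorescence not abnormally high and integrated response B-score, plate-corrected, over 3 SD above library mean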
Target sequence (Q9GZV3 whole entry, looked up): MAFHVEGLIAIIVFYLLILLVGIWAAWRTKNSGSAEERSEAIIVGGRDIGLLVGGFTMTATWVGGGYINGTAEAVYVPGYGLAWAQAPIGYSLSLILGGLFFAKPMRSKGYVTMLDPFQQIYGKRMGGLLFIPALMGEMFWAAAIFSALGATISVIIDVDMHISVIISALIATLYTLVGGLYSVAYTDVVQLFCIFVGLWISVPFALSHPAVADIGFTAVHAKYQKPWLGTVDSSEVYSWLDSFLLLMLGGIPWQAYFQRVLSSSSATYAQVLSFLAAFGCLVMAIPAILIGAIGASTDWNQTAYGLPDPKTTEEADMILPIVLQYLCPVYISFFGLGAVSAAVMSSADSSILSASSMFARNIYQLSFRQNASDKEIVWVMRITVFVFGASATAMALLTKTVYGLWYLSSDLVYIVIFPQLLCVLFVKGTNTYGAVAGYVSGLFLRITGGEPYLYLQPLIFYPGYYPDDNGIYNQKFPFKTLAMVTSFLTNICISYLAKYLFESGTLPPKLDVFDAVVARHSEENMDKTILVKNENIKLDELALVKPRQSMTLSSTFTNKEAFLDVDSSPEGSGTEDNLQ
AI-2 QS mod = Vibrio harveyi AI-2 quorum sensing modulation. activity change, % at 7.5 µM. hit rate 0.4% among 300,000. Vibrio harveyi JMH597 AI-2 luminescence/OD600 ratio, 9 h; active compounds read low; strain lacks LuxN and CqsS sensors; 0 = neutral-control median; in the data active = activity change below about -75%, passing the limit was not always enough;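 note: luminescence divided by OD600 gain over 9 h not by final OD600 alone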
Platelet DG rel = platelet dense granule release activity | human platelet-rich plasma, SFLLRN dense granule ATP release, luminescence | inhibition, %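 (compounds screened at 7.5 µM in platelet-rich plasma)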 | hit rate 0.22% among 300,000 | AID 1663;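 active = mean replicate score, as percent of positive control, at or above 50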
CHT block = human CHT choline transport inhibition; Q9GZV3; CHT-expressing cells, membrane potential dye, choline response; active compounds read low; B-score at 10 µM; hit rate 0.86% among 310,000;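 active = B-score over 3 SD under the library average, and starting fluorescence ratio not unusually high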;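 note: choline stimulus applied at its EC90 after an EC20 pre-addition; B-score computed on integrated fluorescence ratio after choline addition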
VLA-4 inh = inhibition in a human VLA-4 binding assay; P13612; VLA-4 expressing cells, ligand binding flow cytometry; inhibition, % (about 7 µM as worked out from the volumes in the protocol); hit rate 0.2% among 330,000; AID 2557; in the data active = inhibition above about 50%
HIF activator = HIF pathway transcriptional activation. U2OS HRE-luciferase reporter, luminescence; normalized: DMSO 0%, desferrioxamine 100%. activation, % at 7.5 µM (by protocol). hit rate 0.32% among 300,000. AID 1910;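 active = mean activation of at least 10% of the iron chelator positive control signal, with at least half of replicates also reaching 10%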
CHT activ conf = confirmation of human choline transporter (CHT) activators. shares compounds with CHT allo act. CHT-expressing cells, membrane potential dye fluorescence (FDSS); % of choline EC20–EC90 response window; HEK293 expressing CHT LV-AA mutant; choline added at its EC20. activation, % at 10 µM. hit rate 91% among 2,500. AID 504833;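 active = primary screen active, with duplicate mean activation above negative control mean plus 3 SD, cut at about 11% in these data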
HEK293 MP dye = CHT activator counter-screen hit in parental HEK293 cells. membrane potential dye fluorescence (FDSS); measured after EC20 choline addition. hit rate 62% among 2,500. shares compounds with CHT allo act. ratio readout change at 10 µM, hits read low;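 active = duplicate-averaged ratio beyond 3 SD from buffer wells, up or down, though filed actives are nearly all decreases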
An asterisk follows results filed as active; i = inactive; / = not tested or not shown.

SMILES	CHT allo act	AI-2 QS mod	Platelet DG rel	CHT block	VLA-4 inh	HIF activator	CHT activ conf	HEK293 MP dye
O=C(CCNC(=O)c1ccco1)NCc1ccc(C(=O)O)cc1	/	/	/	/	20.7	/	/	/
COc1ccc(C(=O)Nc2ccnn2C2CCN(C(=O)C3CCOC3)CC2)cc1 (stereo not drawn)	i	5.6	5.5	i	7.9	1.3	/	/
Cn1c(=O)c2c3c(sc2n2cnnc12)CCC3	i	8.7	-1.4	i	-4.9	-0.4	29.6*	-39.3*
Cc1nnc(C)c2c(C)n(Cc3ccc4c(c3)OCO4)c(C)c12	8.06*	25.7	-5.0	i	-3.3	-0.5	54.3*	-44.7*
CC(C)(C)n1nnnc1C(c1ccc(C#N)cc1)N1CCCC2(CCCCC2)C1 (stereo not drawn)	i	33.4	3.8	i	-2.0	0.0	51.5*	i
C=CCC1C=C(Cc2ccccc2)CC(CC=C)N1 (stereo not drawn)	i	17.1	1.5	i	25.4	-1.5	/	/
COc1ccc(Cl)cc1NC(=O)Cn1nnc(C(=O)NCc2ccc3c(c2)OCO3)c1N	i	-13.3	9.0	i	1.7	-0.8	/	/
CCOC(=O)c1nnsc1N	i	18.5	-0.7	i	2.8	-0.1	/	/
Cc1n(Cc2ccccc2)c2cc([N+](=O)[O-])ccc2[n+]1Cc1ccccc1	8.34*	14.5	15.6	i	9.6	-0.3	72.0*	-58.2*
Cc1cc(NCCCO)n2nc(-c3cccs3)cc2n1	8.07*	36.1	8.0	i	8.4	0.2	61.8*	-55.6*
N=c1c2c3c(sc2ncn1CCN1CCOCC1)CCCCC3	i	9.8	-9.5	i	-9.4	1.3	68.6*	-32.3*
CCN1C(=NCC2CC2)N[C@@H](c2cccc(C(F)(F)F)c2)C(C(=O)OC)=C1C	10.8*	9.4	-3.8	i	41.1	0.1	25.3*	i
Cc1ccc(-c2nc3ncccn3c2NC2CCCCC2)o1	i	5.6	2.5	i	15.1	-0.1	35.9*	i
CCCCNc1cc(C)nc(NCc2ccccc2)n1	9.17*	46.8	1.8	i	4.0	1.5	32.6*	i
COc1ccc(Nc2ccnc3ccccc23)cc1	6.64*	19.2	-5.4	i	9.3	2.8	28.3*	-54.8*
Cc1nc(NC(C)c2ccccc2)c2c3c(sc2n1)CCC3 (stereo not drawn)	i	25.6	5.4	i	-1.5	-0.2	18.1*	i
COc1ccc(C(=O)NCC2CCCO2)cc1OC (stereo not drawn)	i	2.1	1.7	i	9.7	0.0	/	/
CCN1CCCC(Sc2nc3c([nH]2)c(=S)n(C)c(=O)n3C)C1 (stereo not drawn)	i	1.1	-2.2	i	9.8	-0.2	29.0*	-25.7*
CC(=O)Nc1ccc(S(=O)(=O)NCC2CCC(C(=O)N3CCCCC3)CC2)cc1 (stereo not drawn)	i	7.6	1.8	i	7.2	1.2	/	/
CCOc1ccc(N(CC(=O)N2CCCC2)S(=O)(=O)c2ccc(F)cc2)cc1	i	17.3	-7.3	i	8.8	0.2	/	/
N#C/C(=C(/O)COc1ccc(Br)cc1)c1nnc2n1CCCCC2	i	-3.1	-11.6	i	12.7	-15.2	/	/
O=C(CCC1CCCCC1)NCCN1C2=NC[C@@H](Cc3ccccc3)N2C[C@H]1Cc1ccc(O)cc1	13.4*	26.4	0.7	i	/	-0.6	37.1*	i
O=C(NCCc1nnc2ccc(N3CCCCCC3)nn12)c1ccccc1F	i	13.5	1.2	i	-5.1	0.1	/	/
CCOC(=O)c1ccc2c(c1)n(CC)c(/C=C/Nc1ccccc1)[n+]2CC	i	37.7	-2.4	i	-372.4	/	31.8*	-82.8*
CCOc1ccc(NC(=O)C(C)NC(=O)c2ccccc2Cl)cc1S(=O)(=O)N1CCCC1 (stereo not drawn)	/	/	/	/	3.2	/	/	/
SMILES	CHT allo act	AI-2 QS mod	Platelet DG rel	CHT block	VLA-4 inh	HIF activator	CHT activ conf	HEK293 MP dye
Cc1nn(-c2ccccc2)c(C)c1/C=N/n1c(-c2ccncc2)n[nH]c1=S	i	19.8	2.0	i	-3.4	0.0	/	/
CC(=O)c1c(C)[nH]c(C(=O)N2CCc3ccccc32)c1C	i	/	-1.8	i	13.0	0.2	/	/
CCCCN(C(=O)Cc1ccc2c(c1)OCCO2)c1c(N)n(CCC)c(=O)[nH]c1=O	/	/	/	/	2.1	/	/	/
O=C1CCC(C(=O)O)N1 (stereo not drawn)	i	11.1	-1.9	i	23.8	-0.4	/	/
Cc1cccc(-c2sc(Nc3ccccc3)n[n+]2-c2ccc(F)cc2)c1	8.91*	18.5	-2.1	i	8.0	2.4	52.3*	i
CN1CCN(/N=C/c2nc(-c3ccccc3)n3ccccc23)CC1	i	-0.6	3.0	i	4.2	0.2	27.2*	i
CCCCNC(=O)C1Cc2cc(S(=O)(=O)N3CCCC3)ccc2N1C(C)=O (stereo not drawn)	i	14.0	7.2	i	5.6	-0.7	/	/
COc1ccc(CCN(C)C2CCCN(C(=O)c3sccc3C)C2)cc1OC (stereo not drawn)	i	17.1	10.8	i	-5.9	0.0	/	/
Cc1ccc(CSc2nnc(NC(=O)C3=COCCO3)s2)cc1	/	/	/	/	8.8	/	/	/
CCCCCCCCCCCCCCCC[N+](C)(C)CC	i	-39.5	0.4	i	25.7	1.2	/	/
O=C(N/N=C\c1ccc(Cl)s1)c1ccc(Cn2cccn2)o1	i	9.6	-12.1	i	-1.1	1.9	/	/
CCOC(=O)c1cnc2cc(C)ccn2c1=O	8.47*	24.9	4.7	i	1.6	0.5	51.8*	-48.8*
Cc1nc(N(C)Cc2ccccc2)c2c(C)c(C)sc2n1	i	/	1.9	i	1.3	-0.1	26.1*	i
Cn1c(N)c(C(=O)COc2ccc(C#N)cc2)c(=O)n(C)c1=O	i	2.1	-2.0	i	5.5	-0.1	38.5*	-36.4*
O=C(O)CSc1nc2c(cnn2-c2ccccc2)c(=O)n1-c1ccc(Br)cc1	i	16.1	0.8	i	2.1	-0.7	/	/
O=C(O)c1cnn(-c2nc(-c3cccc(F)c3)cs2)c1C(F)(F)F	i	12.6	-0.2	i	4.7	0.2	/	/
CCOc1cc(-c2sc(Nc3ccc(CC)cc3)n[n+]2-c2ccccc2)ccc1OC	i	/	/	i	28.2	/	41.6*	i
